Our source for the Potency and outcome values is PubChem BioAssay (Tox21).

Assay [1] can be described thus: qHTS assay to identify small molecule antagonists of the thyroid receptor (TR) signaling pathway - cell viability counter screen (AID 743064). Also: nearly all actives have a fitted effect of over 50% in size. Also: potency is read from the fitted curve at half-maximal effect. The gist of the method:
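CellTiter-Fluor readout, 30 min at 37 °C/5% CO2, following 23.5 h incubation of GH3.TRE-Luc cells with test compound and 1 nM T3 (final).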
A general note: Quantitative high-throughput screening tests each substance at several concentrations.

The nature of assay [2]: qHTS assay to identify small molecule antagonists of the thyroid receptor (TR) signaling pathway (AID 743065). Also: nearly all actives have a fitted effect of over 55% in size. Also: potency is read from the fitted curve at half-maximal effect. The gist of the method: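 GH3.TRE-Luc rat pituitary cells carrying two TR response elements driving luciferase were plated for 4 h, given compound plus 1 nM T3 (final), and incubated 23.5 h at 37 C. ONE-Glo luminescence measured reporter inhibition; CellTiter-Fluor fluorescence tracked cytotoxicity.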

The subject of assay [3] is thyroid hormone receptor (rat, GH3 cells). In words: qHTS assay to identify small molecule agonists of the thyroid receptor (TR) signaling pathway (AID 743066; calls by dose curve).
Assay [4] is described as follows: qHTS assay to identify small molecule antagonists of the estrogen receptor alpha (ER-alpha) signaling pathway - cell viability counter screen (AID 743074; calls by dose curve;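 also: HEK293 cells carrying ER-alpha-UAS-bla reporter stimulated with 17beta-estradiol; nearly all actives have a fitted effect of over 45% in size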; also: potency is read from the fitted curve at half-maximal effect).
The nature of assay [5]: qHTS assay to identify small molecule antagonists of the estrogen receptor alpha (ER-alpha) signaling pathway using the BG1 cell line - cell viability counter screen (AID 743081).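 Also: compound given together with 17beta-estradiol as the ER stimulus; nearly all actives have a fitted effect of over 45% in size.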 Also: potency is read from the fitted curve at half-maximal effect.
For another assay, the target named is Aromatase (Homo sapiens) (UniProt P11511). As to the kind of experiment: qHTS assay to identify aromatase inhibitors (AID 743083). Also: nearly all actives have a fitted effect of over 55% in size. Also: potency is read from the fitted curve at half-maximal effect.
Chain of Aromatase (Homo sapiens) (P11511 whole entry, looked up): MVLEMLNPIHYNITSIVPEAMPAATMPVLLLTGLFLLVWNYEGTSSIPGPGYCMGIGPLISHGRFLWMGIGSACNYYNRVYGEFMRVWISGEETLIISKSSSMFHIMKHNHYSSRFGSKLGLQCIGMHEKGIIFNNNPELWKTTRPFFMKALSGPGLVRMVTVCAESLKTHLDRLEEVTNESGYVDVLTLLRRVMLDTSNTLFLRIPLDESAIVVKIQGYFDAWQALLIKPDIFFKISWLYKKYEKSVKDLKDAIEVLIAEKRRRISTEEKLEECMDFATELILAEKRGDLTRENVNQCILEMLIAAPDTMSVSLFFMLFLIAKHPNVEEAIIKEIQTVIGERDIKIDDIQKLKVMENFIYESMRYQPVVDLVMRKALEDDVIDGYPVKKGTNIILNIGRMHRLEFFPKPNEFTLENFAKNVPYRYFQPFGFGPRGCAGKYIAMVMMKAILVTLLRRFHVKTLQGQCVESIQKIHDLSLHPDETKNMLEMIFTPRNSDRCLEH
Assay [6] deals with Estrogen receptor (Homo sapiens) (UniProt P03372). In words: qHTS assay to identify small molecule antagonists of the estrogen receptor alpha (ER-alpha) signaling pathway (AID 743069; active = well fitted curve in the direction sought with a large enough effect in the signal ratio in the repeat runs, not every such curve was filed as active; inconclusive = weak or mixed curves, or effect the other way; inactive = no such curve, though single readings can be large or run the other way; the % refers to the signal ratio; also: potency is read from the fitted curve at half-maximal effect). Summed up: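 Estradiol-stimulated ER-alpha-UAS-bla HEK293 cells, 18 hr compound exposure at 37C. LiveBLAzer B/G substrate, 2 hr RT, fluorescence read.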
Chain of Estrogen receptor (Homo sapiens) (P03372 whole entry, looked up): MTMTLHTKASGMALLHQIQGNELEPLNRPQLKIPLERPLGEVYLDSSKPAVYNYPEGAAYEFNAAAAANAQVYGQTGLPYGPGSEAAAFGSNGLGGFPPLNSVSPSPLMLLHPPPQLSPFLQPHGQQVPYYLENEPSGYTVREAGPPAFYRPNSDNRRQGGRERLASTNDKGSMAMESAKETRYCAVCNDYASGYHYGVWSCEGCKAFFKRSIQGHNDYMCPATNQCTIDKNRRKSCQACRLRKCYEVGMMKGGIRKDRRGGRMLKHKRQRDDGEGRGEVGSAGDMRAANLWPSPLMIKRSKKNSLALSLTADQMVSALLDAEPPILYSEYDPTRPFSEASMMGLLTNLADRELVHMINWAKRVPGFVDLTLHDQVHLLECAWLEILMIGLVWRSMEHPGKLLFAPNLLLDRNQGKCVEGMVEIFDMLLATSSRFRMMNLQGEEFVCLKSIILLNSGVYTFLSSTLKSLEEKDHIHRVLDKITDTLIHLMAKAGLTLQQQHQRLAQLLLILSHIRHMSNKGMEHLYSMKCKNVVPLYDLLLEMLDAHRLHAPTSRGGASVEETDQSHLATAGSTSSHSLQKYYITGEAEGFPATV
The target is the same in assay [7]. As to the kind of experiment: qHTS assay to identify small molecule agonists of the estrogen receptor alpha (ER-alpha) signaling pathway (AID 743075; calls by dose curve;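 also: HEK293 GripTite cells with ER-alpha and UAS-driven beta-lactamase reporter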; also: potency is read from the fitted curve at half-maximal effect).
The target is the same in assay [8]. As to the kind of experiment: qHTS assay to identify small molecule agonists of the estrogen receptor alpha (ER-alpha) signaling pathway using the BG1 cell line (AID 743079). Also: nearly all actives have a fitted effect of over 20% in size. Also: potency is read from the fitted curve at half-maximal effect.
The nature of assay [9]: qHTS assay to identify small molecule antagonists of the estrogen receptor alpha (ER-alpha) signaling pathway using the BG1 cell line (AID 743080; calls by dose curve;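 also: BG1 cells stimulated with 17beta-estradiol alongside compound; nearly all actives have a fitted effect of over 25% in size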; also: potency is read from the fitted curve at half-maximal effect). Summed up:
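Luminescence from a 4×ERE-luciferase reporter in BG1-Luc-4E2 cells served as read-out. Cells, pre-cultured 5 days in stripped-serum phenol-red-free medium, were exposed to compound with 17beta-estradiol co-stimulation for 21.5 h at 37 C.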

SMILES strings stand for the structures. Where “and” joins values, the source holds several entries; their conditions need not be identical. Identical values can stand only once. A structure can be active in one record and inactive in another. Calls of active or inactive are those of the source. Unless noted, calls follow the shape of the dose curve; as a rule, active = well fitted curve in the direction sought with a large enough effect in the repeat runs; inconclusive = weak or mixed curves; inactive = no such curve, though single readings can be large; an effect the other way counts as inactive or inconclusive.

`CCCCCCC(C)(C)S`: the Potency entry (in [1]; in assay [2]; in [4]; in assay [5]; with Aromatase (Homo sapiens)) was “inactive” each time. For the same molecule, in assay [3], the outcome was inactive.

`CC(=O)[C@@]1(O)CC[C@H]2[C@@H]3CCC4=CC(=O)CC[C@]4(C)[C@H]3CC[C@@]21C`: the Potency result in [1], in assay [4] and in assay [5] was “inactive” throughout.

For `Cc1ccc(C)c(C)c1`, the Potency result in assay [2], in assay [6], in [4], in [7], in assay [8] and in [9] was “inactive” each time. Moreover, the Potency result (in assay [5]; with Aromatase (Homo sapiens)) was “inactive” each time. The molecule was called inactive in assay [3].

As for `O=C(Oc1ccccc1)c1ccc(O)cc1`, the Potency entry (in [1]; in assay [2]; in assay [4]; in assay [5]; with Aromatase (Homo sapiens)) was “inactive” throughout. Moreover, the result in assay [3] was inactive.

In the case of `CC(C)NCC(O)COc1cccc2ccccc12` (stereo not given), the Potency in [1] is 30.6 µM (active); in assay [2] it was 61.8 µM (active) and 54.5 µM (active). Besides, the molecule was called inactive in assay [3]. In addition, the Potency result (in assay [4]; in assay [5]; in the assay with Aromatase (Homo sapiens)) was “inactive” in each case.

As to `c1ccc2[nH]cnc2c1`, the Potency entry (in assay [1]; in assay [2]; in [4]; in assay [5]; with Aromatase (Homo sapiens)) was “inactive” each time. In assay [3], the result was inactive.

Take `CCC(C)C=O` (stereo not given): the Potency entry in assay [2], in assay [6], in assay [4], in [7], in assay [8] and in assay [9] was “inactive” throughout. For the same molecule, the Potency result (in assay [5]; with Aromatase (Homo sapiens)) was “inactive” throughout. For the same molecule, the molecule was classed as inactive in [3].

With `Cc1ccc(N)c(S(=O)(=O)O)c1`, the Potency result (in assay [1]; in assay [2]; in [4]; in [5]; in the assay with Aromatase (Homo sapiens)) was “inactive” each time. Besides, the result in [3] was inactive.

For `CCCCCCCCCCCCOCC1CO1` (stereo not given), the Potency result in assay [2], in assay [6], in [4], in assay [7], in assay [8] and in assay [9] was “inactive” throughout. Moreover, the Potency entry (in assay [5]; with Aromatase (Homo sapiens)) was “inactive” throughout. Further, in [3], the outcome was inactive.

In the case of `OCC1CCCO1` (stereo not given), the Potency entry in [1], in [6], in assay [4], in [7], in assay [8] and in [9] was “inactive” throughout. Also, the Potency result (in [5]; with Aromatase (Homo sapiens)) was “inactive” each time.

For the molecule `Oc1ccc2ccccc2c1`, the Potency entry (in assay [1]; in [4]; in [5]; with Aromatase (Homo sapiens)) was “inactive” in each case.

Regarding `CCCCCCCCC`, the Potency entry in [2], in assay [6], in [4], in assay [7], in [8] and in assay [9] was “inactive” throughout. Also, the Potency entry (in assay [5]; with Aromatase (Homo sapiens)) was “inactive” each time. For the same molecule, the outcome in [3] was inactive.

As for `C/C=C(C)/C=C/C=C(C)C`, the Potency entry (in assay [1]; in assay [4]; in assay [5]; in the assay with Aromatase (Homo sapiens)) was “inactive” throughout. For the same molecule, the molecule was classed as inactive in [3].

Take `CCCCCCCCCCCCN`: the Potency entry in assay [1] is “inactive and 24.3 µM (active)”; in assay [4], “inactive and 54.9 µM (active)”; with Aromatase (Homo sapiens) it was 61.1 µM (active). The outcome in assay [3] was inactive. Besides, the Potency entry in assay [5] was “inactive”.

As for `CCCCCCCCCCC=CC1CC(=O)OC1=O` (stereo not given), the Potency entry in [1], in assay [4] and in [5] was “inactive” in each case. Also, the molecule was classed as inactive in assay [3].

Take `CCCCC(CC)COC(=O)/C=C\C(=O)OCC(CC)CCCC` (stereo not given): the Potency entry (in [1]; in assay [2]; in assay [4]; in [5]; in the assay with Aromatase (Homo sapiens)) was “inactive” each time. Besides, the result in assay [3] was inactive.

As to `CCC(=O)O`, the Potency result in assay [1], in [6], in assay [4], in assay [7], in [8] and in assay [9] was “inactive” each time. Also, the Potency result (in [5]; with Aromatase (Homo sapiens)) was “inactive” in each case.

Consider `CN(CCOc1ccc(CC2SC(=O)NC2=O)cc1)c1ccccn1` (stereo not given), for which the Potency in [2] is 54.2 µM (active). In addition, the result in assay [3] was inactive. For the same molecule, the Potency entry in [6], in assay [4], in assay [7], in assay [8], in assay [9] and in assay [5] was “inactive” in each case.

On to `C=C1CC[C@H](O)CC1=C/C=C1\CCC[C@]2(C)[C@@H]([C@H](C)/C=C/[C@H](C)C(C)C)CC[C@@H]12`, for which the Potency is 60.6 µM (active) in assay [1]; 26.6 µM (active) and 54 µM (active) and 54.5 µM (active) in assay [2]; 54.5 µM (active) and 54.9 µM (active) in assay [4]; “inactive and 61.1 µM (active)” with Aromatase (Homo sapiens). In addition, in [3], the molecule was classed as inactive. Also, the Potency entry in assay [5] was “inactive”.

In the case of `OC[C@@H](O)[C@H](O)[C@H](O)[C@@H](O)CO`, the Potency entry in assay [2], in assay [6], in assay [4], in [7], in [8] and in [9] was “inactive” each time. Also, the Potency entry (in assay [5]; with Aromatase (Homo sapiens)) was “inactive” in each case. In addition, the molecule was called inactive in assay [3].

For the molecule `OC[C@@H](O)[C@@H](O)[C@H](O)[C@@H](O)CO`, the Potency entry in assay [2], in [6], in assay [4], in [7], in assay [8] and in [9] was “inactive” throughout. The Potency result (in assay [5]; with Aromatase (Homo sapiens)) was “inactive” throughout. The call in assay [3] was inactive.

`Cc1ccc(C(=O)O)o1`: the Potency entry (in assay [1]; in assay [2]; in [4]; in [5]; with Aromatase (Homo sapiens)) was “inactive” throughout. Moreover, the molecule was classed as inactive in assay [3].

Take `CC(C)(C)C(=O)C1C(=O)c2ccccc2C1=O`: the Potency in [1] is 67.9 µM (active); in [6], 54.4 µM [inconclusive] (active) and 54.9 µM [inconclusive] (active). Moreover, the molecule was called inactive in assay [3]. The Potency result (in assay [4]; in [7]; in the assay with Aromatase (Homo sapiens)) was “inactive” in each case.

Regarding `O=[N+]([O-])c1cc(N(CCO)CCO)ccc1NCCO`, the Potency is 61 µM (active) in assay [1] and 48.5 µM (active) in assay [5]. Besides, the molecule was classed as inactive in assay [3]. In addition, the Potency result in [6], in [4], in assay [7] and in [8] was “inactive” throughout.

As for `NC(=O)NNc1ccccc1`, the Potency result (in assay [1]; in [2]; in assay [4]; in assay [5]; in the assay with Aromatase (Homo sapiens)) was “inactive” throughout. In addition, the molecule was called inactive in assay [3].

For the molecule `CCOC(=O)/C=C\C(=O)OCC`, the Potency entry in assay [1], in [6], in assay [4], in assay [7], in assay [8] and in assay [9] was “inactive” in each case. The Potency result (in assay [5]; in the assay with Aromatase (Homo sapiens)) was “inactive” throughout.

Regarding `Oc1ccc(OCc2ccccc2)cc1`, the Potency is 9.02 µM (active) in assay [1]; 11.4 µM [activator] (active) and 53.8 µM [inconclusive] (active) in assay [7]; 8.04 µM (active) and 9.48 µM (active) in assay [8]. Further, the Potency result (in assay [6]; in assay [4]; in assay [5]; in the assay with Aromatase (Homo sapiens)) was “inactive” throughout.

As to `O=C(c1cc(O)c(O)c(O)c1)c1ccc(O)c(O)c1O`, the Potency in [2] is 43.1 µM (active) and 68.6 µM (active); in assay [5], 68.4 µM (active) and 61.1 µM (active). Further, in assay [3], the call was inactive. Also, the Potency result (in assay [6]; in assay [4]; in assay [7]; in assay [8]; in assay [9]; in the assay with Aromatase (Homo sapiens)) was “inactive” each time.

In the case of `NCc1cccc(CN)c1`, the Potency result in assay [2], in [6], in [4], in assay [7], in assay [8] and in assay [9] was “inactive” each time. The Potency result (in [5]; with Aromatase (Homo sapiens)) was “inactive” throughout. Moreover, the call in assay [3] was inactive.

For `COCC(=O)O`, the Potency entry in assay [2], in [6], in assay [4], in assay [7], in [8] and in [9] was “inactive” throughout. The Potency result (in [5]; with Aromatase (Homo sapiens)) was “inactive” in each case. The outcome in assay [3] was inactive.

For `COC(=O)c1ccccc1O`, the Potency result in assay [2], in [6], in [4], in assay [7], in assay [9] and in assay [5] was “inactive” throughout. The Potency result in the assay with Aromatase (Homo sapiens) was “inactive”. In addition, the molecule was classed as inactive in [3]. In addition, the Potency in [8] is 23.7 µM (active) and inactive.

For the molecule `CC1=C(/C=C/C(C)=C/C=C/C(C)=C/CO)C(C)(C)CCC1`, the result in [3] was inactive. Also, the Potency entry in assay [6], in assay [4] and in assay [5] was “inactive” each time. The Potency was 8.49 µM [inconclusive] (active) and inactive in assay [7]; 944 nM (active) and inactive in [8]; 15 µM (active) and 7.79 µM (active) and inactive in [9]; “inactive and 28.8 µM (active)” with Aromatase (Homo sapiens).
